PubChem BioAssay (Tox21)
Results filed as inconclusive are left out. Where a call stands in place of a potency, no number is given. Values without a mark were called inactive. The source made the active and inactive calls. Calls follow the shape of the dose curve; as a rule, active = well fitted cell-killing curve with a large enough effect in the repeat runs; inconclusive = weak or mixed curves, or effect the other way; inactive = flat fitted curve, though single readings scatter.

Tests used:
[1] = cAMP Responsive Elements (CRE) small molecule antagonists, cell-based qHTS assay: qHTS cell viability counter screen (AID 2060913); also: nearly all actives have a fitted effect of over 40% in size
Summary of the method: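 Steps: cells plated and held 18 hrs at 37 C/5% CO2; compounds and NKH477 (0.25 uM final) added; 3 hrs incubation; reporter substrate read; CellTiter-Glo added to measure cytotoxicity by luminescence.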

[2] = cAMP Responsive Elements (CRE) small molecule agonists, cell-based qHTS assay: qHTS cell viability counter screen (AID 2060914);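 also: viability read after 3 h of compound exposure; nearly all actives have a fitted effect of over 50% in size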
Summary of the method: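 HEK 293T CRE-bla; DMEM + 10% dialyzed FBS, 25 mM HEPES; 18 h pre-incubation; compound 3 h, 37 °C/5% CO2; CellTiter-Glo added after reporter read; luminescence after 30 min RT.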

Structure (SMILES)	Potency [1]	Potency [2]	viability change, negative = cytotoxic [1]	activity change, negative = cytotoxicity [2]
O=C1OC2(c3cc(Br)c(O)c(Br)c3Oc3c2cc(Br)c(O)c3Br)c2c(Cl)c(Cl)c(Cl)c(Cl)c21	inactive	inactive		
O=C1c2ccccc2S(=O)(=O)N1CCCCN1CCN(c2ncccn2)CC1	inactive	inactive		
CCCCOCCOCCOC(C)=O	inactive	inactive		
CNC[C@H](O)c1cccc(O)c1	inactive	inactive		
CCCCCCC(CCCCCCCCCCC(=O)OCC(COC(C)=O)OC(C)=O)OC(C)=O (stereo not given)	inactive	inactive		
C[C@@H]1C[C@H]2O[C@@]3(O[C@@H]2C(C)(C)O)[C@H](O)[C@@]2(C)[C@@H]4CC[C@H]5C(C)(C)[C@@H](O[C@@H]6OC[C@@H](O)[C@H](O)[C@H]6O)CC[C@@]56C[C@@]46CC[C@]2(C)[C@@H]13	inactive	inactive		
C=C[C@@]1(C)CC(=O)[C@]2(O)[C@@]3(C)[C@@H](O)CCC(C)(C)[C@@H]3[C@H](O)[C@H](OC(C)=O)[C@@]2(C)O1	inactive	inactive		
OCc1c2ccccc2cc2ccccc12	inactive	inactive		
CCCCCCCC/C=C/C(=O)O	inactive	inactive		
NC[C@H](O)c1ccc(O)c(O)c1	inactive	inactive		
C=CC(C)(O)CCCC(C)CCCC(C)CCCC(C)C (stereo not given)	inactive	inactive		
CC(CCC(=O)O)C(=O)O (stereo not given)	inactive	inactive		
O=P(O)(OCc1ccccc1)OCc1ccccc1	inactive	inactive		
Cc1ccc(C(=O)c2ccc(CC(=O)O)n2C)cc1	inactive	inactive		
NCCN1CCOCC1	inactive	inactive		
Nc1c2c(nc3ccccc13)CCCC2	inactive	inactive		
C=CCOC(=O)CCCCCC	inactive	inactive		
COC(=O)CCC(=O)OC	inactive	inactive		
CCCCOC(=O)C(C)O (stereo not given)	inactive	inactive		
C=CC(=O)OCC[N+](C)(C)C	inactive	inactive		
Nc1ncnc(Nc2ccccc2)n1	inactive	inactive		
O=C(O)Cc1c(Cl)ccc(Cl)c1Cl	inactive	inactive		
O=c1[nH]c(=O)n([C@H]2O[C@H](CO)[C@@H](O)[C@@H]2O)cc1/C=C\Br	inactive	inactive		
COC(=O)Nc1nc2ccc(Sc3ccccc3)cc2[nH]1	inactive	inactive		
CCO[Si](CCCS)(OCC)OCC	inactive	inactive		
O=c1oc2cc(O)ccc2c2oc3cc(O)ccc3c12	inactive	inactive		
c1ccc2n[nH]nc2c1	inactive	inactive		
CCCCCCCCC1CCC(=O)O1 (stereo not given)	inactive	inactive		

Structure (SMILES)	Potency [1]	Potency [2]	viability change, negative = cytotoxic [1]	activity change, negative = cytotoxicity [2]
O=S(=O)(O)CCCN1CCOCC1	inactive	inactive		
CC(=O)NO	inactive	inactive		
CCCCN1C(=O)c2ccccc2C1=O	inactive	inactive		
Cc1ccc2n[nH]nc2c1	inactive	inactive		
CC[Si](OC(C)=O)(OC(C)=O)OC(C)=O	inactive	inactive		
O=[N+]([O-])c1ccc(CCO)cc1	inactive	inactive		
CC1=C(/C=C/C(C)=C/C=C/C(C)=C/CO)C(C)(C)CCC1	inactive	inactive		
OCCN1CCN(CCO)CC1	inactive	inactive		
CC/C=C\C/C=C\C/C=C\CCCCCCCC(=O)O	inactive	inactive		
COc1ccccc1OCC1CNC(=O)O1 (stereo not given)	inactive	inactive		
C=CCOC(=O)CCCCCCCC	inactive	inactive		
CCOC(=O)NCCC[Si](OCC)(OCC)OCC	inactive	inactive		
Oc1ccccc1O	inactive	inactive		
CCOC(=O)[C@H](CCc1ccccc1)N[C@@H](C)C(=O)N1CCC[C@H]1C(=O)O	inactive	inactive		
Cc1ccc2c(c1[N+](=O)[O-])C(=O)c1ccccc1C2=O	inactive	inactive		
Cc1ccccn1	inactive	inactive		
CC(=O)Nc1ccccc1C	inactive	inactive		
C=C(C)C(=O)OCC[N+](C)(C)C	inactive	inactive		
C=CC(=O)OCCC(=O)O	inactive	inactive		
CCC(=O)c1ccc(O)cc1	inactive	inactive		
CCOc1ccc(NS(=O)(=O)c2ccc(N)cc2)nn1	inactive	inactive		
NCc1ccccc1Sc1ccccc1CO	inactive	inactive		
CC1=CC[C@@H]2C[C@H]1C2(C)C			-0.978% [at 18.9 µM]	-0.0766% [at 18.9 µM]
CC(C)(O)c1ccc(C(C)(C)O)cc1	inactive	inactive		
OCc1ccc(Cl)cc1Cl	inactive	inactive		
CNC1(C)C2CCC(C2)C1(C)C (stereo not given)	inactive	inactive		
CC(=O)OC/C=C(/C)CCC=C(C)C	inactive	inactive		
